Results: PubChem BioAssay AID977607 (Broad Institute, 2014)
Out of some 1,500 compounds screened, about 460 (31%) were called active. Inconclusive results (about 1%) are left out.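 How the source made its calls: active means curve reaches 40% activation over neutral controls at an AC40 no higher than the top valid tested concentration; inconclusive means no clear call, values can overlap the other calls; inactive means signal moving opposite to the expected increase, and the rest.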 Only a sample is shown. Entries with a potency or affinity are not part of this list.

Assay: activators of glucose-dependent insulin secretion, dose response, cell-based, INS-1E, Gaussia luciferase, luminescence, cherry-pick, set 2 (AID 977607);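 further: 0% = median of the plate neutral control wells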
Conditions: INS-1E GLuc insulin secretion reporter, 2-3 h, hits give high values; at 35 µM, 100% = signal doubled over neutral wells unless noted

Max activation, inactive:
COc1ccccc1C(OC(=O)c1cccs1)C(=O)NCC1CCCO1 (stereo not drawn) -15.4% [at 0.015 µM, 100% = signal doubled over neutral wells], Cc1cccc(C2N=C(N)Nc3nc4ccccc4n32)c1 (stereo not drawn) -24% [at 0.005 µM, 100% = signal doubled over neutral wells], O=C(Cc1c[nH]c2ccccc12)N[C@@H](Cc1c[nH]c2ccccc12)C(=O)O 39.3% [at 0.135 µM, 100% = signal doubled over neutral wells], C=CCn1c(O)c(N=NC(=O)CNC(=O)c2ccco2)c2ccccc21 10.5%, O=c1[nH]nc(-c2cccs2)c2ccccc12 31.3%, O=C1NC(c2ccccc2)c2c(-c3ccccc3)n[nH]c21 (stereo not drawn) -9.3% [at 0.005 µM, 100% = signal doubled over neutral wells], CCCc1cc(=O)n2[nH]c(C)c(-c3ccc(Cl)cc3)c2n1 24.5% [at 0.0016 µM, 100% = signal doubled over neutral wells], CCc1nnc(NC(=O)C(c2ccccc2)c2ccccc2)s1 -21.5%, O=C(Nc1ccccc1)Nc1nnc(-c2cccs2)s1 -23.9% [at 11 µM, 100% = signal doubled over neutral wells], O=S(=O)(Nc1ncnc2sc3c(c12)CCC3)c1cc(F)ccc1F 30.2% [at 0.135 µM, 100% = signal doubled over neutral wells], NC(=O)c1ccc2nc(-c3ccccc3)c(-c3ccccc3)nc2c1 28.4%, O=C(O)CCCNC(=O)c1nn(Cc2ccccc2)c(=O)c2ccccc12 -18.7% [at 0.0016 µM, 100% = signal doubled over neutral wells], CCOC(=O)Cn1c(=O)n(Cc2ccccc2)c(=O)c2cccnc21 -12.9% [at 0.0016 µM, 100% = signal doubled over neutral wells], c1ccc(Oc2ccccc2-c2cc(NCCc3cccnc3)n3nccc3n2)cc1 -10.9% [at 0.046 µM, 100% = signal doubled over neutral wells], O=C(Nc1nnc(-c2ccc(Cl)cc2)o1)NC1CCCCC1 -20.9%, O=C(CCCC(=O)c1ccccc1)NCc1ccccc1 35.8% [at 3.8 µM, 100% = signal doubled over neutral wells], NCCCNC(=S)NCCCN(Cc1ccc(Cl)cc1)c1ccc(Br)cn1 -16.7% [at 0.005 µM, 100% = signal doubled over neutral wells], Cc1cccc(-c2cc3nc4c(c(N5CCCC(O)C5)n3n2)CCC4)c1 (stereo not drawn) 36.7% [at 11 µM, 100% = signal doubled over neutral wells], Fc1ccc(-c2csc3nnc(SCc4cccnc4)n23)cc1 18.4%, COc1ccc(C2=NOC(C(=O)NCc3ccccn3)C2)cc1OC (stereo not drawn) 31.6%, Cn1c(=O)c2[nH]c(SCc3ccccn3)nc2n(C)c1=S -21.4% [at 11 µM, 100% = signal doubled over neutral wells], O=S1(=O)c2ccccc2OC(COCc2ccccc2)CN1C1CC1 (stereo not drawn) -28.4%, CCN(CC)C(=O)c1ccccc1NS(=O)(=O)c1ccc(C)cc1 -13.4% [at 0.0016 µM, 100% = signal doubled over neutral wells], Cn1c(N)c(C(c2ccccc2)c2c(N)n(C)c(=O)n(C)c2=O)c(=O)n(C)c1=O 17.9% [at 0.005 µM, 100% = signal doubled over neutral wells], CC(C)c1ccc(NC2CCCN(C(=O)c3cccnc3)C2)cc1 (stereo not drawn) -13.8% [at 0.42 µM, 100% = signal doubled over neutral wells], CCCc1nc(N)sc1C(=O)OCC -11.4% [at 1.2 µM, 100% = signal doubled over neutral wells], CCOC(=O)c1nc(-c2ccccc2)oc1N(C)C -16.2% [at 1.2 µM, 100% = signal doubled over neutral wells], Nc1nc(SCc2nc3scc(-c4ccccc4)c3c(=O)[nH]2)n[nH]1 50.6%, Cc1ccc(C(=O)n2nc(-c3cccnc3)nc2N)cc1 23.7%, O=c1cc(-c2cccc(Br)c2)nc(-c2ccccc2F)o1 -17.1% [at 11 µM, 100% = signal doubled over neutral wells], Cc1nc(N)c(C#N)c(-c2cccnc2)c1-c1ccccc1 45.7% [at 11 µM, 100% = signal doubled over neutral wells], N#Cc1c(-c2ccco2)cc(C2CC2)nc1N 25.6%, CC1CCc2nc(N)c(C#N)c(-c3ccncc3)c2C1 (stereo not drawn) 21.5%, Cc1cc(C)n2ncc(-c3cccc(Br)c3)c2n1 -17% [at 0.0016 µM, 100% = signal doubled over neutral wells], Cc1cccc(C)c1OCCCn1ccnc1 41% [at 0.046 µM, 100% = signal doubled over neutral wells], O=C(CC1SC2=NCCN2C1=O)Nc1ccc(Br)cc1 (stereo not drawn) -22.5% [at 0.42 µM, 100% = signal doubled over neutral wells], Cc1ccc(NC(=O)CN(C(=O)N2CCN(C)CC2)S(=O)(=O)c2ccc(C)cc2)cc1 -21.9% [at 1.2 µM, 100% = signal doubled over neutral wells], Cc1cc(S(=O)(=O)Nc2nc(CN3CCOCC3)nc3sc4c(c23)CCC4)ccc1F -12.9% [at 0.135 µM, 100% = signal doubled over neutral wells]
